Compound activity (PubChem)
Tb PFK inh-1: qHTS Assay to Find Inhibitors of T. brucei phosphofructokinase; AID 485367, 2010; T. brucei PFK, ADP-Glo luminescence; hit rate 0.17% among 330,000; ATP-dependent 6-phosphofructokinase (Trypanosoma brucei brucei), O15648; Potency, µM (top dose mostly 57.5 µM), usual class: inhibitors; also: nearly all actives have a fitted effect of over 60% in size
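ADP-Glo luminescence quantified ADP after 45 min at room temperature, with 1.25 nM T. brucei PFK, 0.1 mM ATP and 0.5 mM fructose-6-phosphate in pH 8.0 TEA buffer. qHTS titrations up to 57 µM; curves classified by quality.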
PI4K2A block: qHTS for small molecular inhibitors of PI4K2A | Phosphatidylinositol 4-kinase type 2-alpha (Homo sapiens), Q9BTU6 | purified PI4K2A, ADP-Glo luminescence, 1 h; active compounds read low | activity change, negative = inhibition, % at 76.9 µM | hit rate 0.13% among 420,000 | AID 1346378, 2018; in the data active = activity change below about -50%; inconclusive = mostly about -30% to -49%
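PI4K2A activity was measured by ADP-Glo luminescence: enzyme (4 ug/mL stock) and phosphatidylinositol (1.2 mM stock) in Tris pH 7.5/MgCl2/EGTA/Triton X-100 buffer were reacted with ATP (300 microM stock) for one hour at ambient temperature.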
Pin1 inhibitor: qHTS Assay to Find Inhibitors of Pin1; Peptidyl-prolyl cis-trans isomerase NIMA-interacting 1 (Homo sapiens), Q13526; hit rate 0.009% among 390,000; Pin1 FP peptide displacement, HiFluor488, 10 min; Potency, µM (titrated, usually from 115 µM), hits mostly inhibitors; active = well fitted inhibition curve with a large enough effect in the polarisation, with a control signal flat, not every such curve was filed as active; inconclusive = small, poorly fitted or top-dose-only effect, or effect the other way, or a change in a side signal; inactive = no such curve, though single readings can be large or run the other way; the % refers to the polarisation
Tb PGK inh: qHTS Assay to Find Inhibitors of Phosphoglycerate Kinase. Phosphoglycerate kinase, glycosomal (Trypanosoma brucei brucei), P07378. PGK/GAPDH coupled, Kinase-Glo luminescence, 60 min. Potency, µM (top dose mostly 57.5 µM), usual class: inhibitors. hit rate 0.043% among 380,000. AID 602233, 2012; also: nearly all actives have a fitted effect of over 60% in size
Target sequence (P07378 whole entry, looked up): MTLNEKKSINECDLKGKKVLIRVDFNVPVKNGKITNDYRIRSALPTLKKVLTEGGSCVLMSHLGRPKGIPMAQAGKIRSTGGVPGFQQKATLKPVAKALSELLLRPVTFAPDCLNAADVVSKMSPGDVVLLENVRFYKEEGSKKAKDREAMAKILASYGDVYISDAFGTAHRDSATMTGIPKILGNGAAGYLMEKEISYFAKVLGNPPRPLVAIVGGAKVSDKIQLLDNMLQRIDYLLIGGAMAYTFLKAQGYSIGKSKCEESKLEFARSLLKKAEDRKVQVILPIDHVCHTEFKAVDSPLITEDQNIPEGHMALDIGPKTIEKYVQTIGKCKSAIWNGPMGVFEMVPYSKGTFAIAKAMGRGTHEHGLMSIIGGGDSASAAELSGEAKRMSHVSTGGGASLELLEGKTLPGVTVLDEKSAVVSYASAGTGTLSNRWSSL
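Luminescent ATP detection (Kinase-Glo Plus) follows a 60-minute room-temperature incubation, with wells lacking PGK as controls. Buffer: 100 mM TEA (pH 7.6), 5 mM MgCl2, 0.01% Tween-20. Coupling enzyme GAPDH (100 nM final) supplies unstable 1,3-BPG in-well.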
PI5P4K alpha inh: qHTS for Inhibitors of phosphatidylinositol 5-phosphate 4-kinase (PI5P4K); Phosphatidylinositol 5-phosphate 4-kinase type-2 alpha (Homo sapiens), P48426; PI5P4Kalpha enzyme, ADP-Glo luminescence, 60 min; active compounds read low; max response, %; hit rate 1.2% among 330,000; active = max response of -50% or lower; inconclusive = between -30% and -50%; inactive = -30% or higher; also: value at the top dose of about 77 µM
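Enzyme plus substrate dispensed, test compounds pinned in, then ATP (5 microM final) added. After 60 min at RT, ADP-Glo reagent 1 for 45 min and reagent 2 for 30 min preceded luminescence imaging.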
TbPFK ATP: Tb PFK orthogonal confirmatory assay using ATP depletion (Kinase-Glo Plus) as an alternative measure of Tb PFK activity: Hit Validation. shares compounds with Tb PFK inh-1. Tb PFK enzyme, ATP depletion, Kinase-Glo Plus luminescence. Potency, µM (titrated, usually from 57.5 µM). hit rate 47% among 1,100. AID 504636, 2011; calls by dose curve; also: nearly all actives have a fitted effect of over 60% in size
Tb PFK inh-2: Inhibitors of T. brucei phosphofructokinase: Hit Validation; shares compounds with Tb PFK inh-1; purified T. brucei PFK, ADP-Glo luminescence, 45 min; Potency, µM (top dose mostly 57.5 µM), actives largely listed as inhibitors; hit rate 41% among 1,100; AID 504637, 2011; also: nearly all actives have a fitted effect of over 60% in size
ADP-Glo interf: qHTS for Inhibitors of PI5P4K: ADP-Glo counter assay; shares compounds with PI5P4K alpha inh; 1,100 tested, under 10 active; AID 743285, 2014; ADP-Glo detection counter-screen, luciferase luminescence, no enzyme; Potency, µM (series often up to 76.9 µM), usual class: inhibitors
Hits are given with their value; - = inactive; ? = inconclusive; . = not tested or not shown. The full list was thinned out, with hits kept by preference. Unless noted, calls follow the shape of the dose curve; as a rule, active = well fitted curve in the direction sought with a large enough effect; inconclusive = small, poorly fitted or top-dose-only effect, or another doubt; inactive = no such curve, though single readings can be large; an effect the other way counts as inactive or inconclusive.

SMILES	Tb PFK inh-1	PI4K2A block	Pin1 inhibitor	Tb PGK inh	PI5P4K alpha inh	TbPFK ATP	Tb PFK inh-2	ADP-Glo interf
N#CC1c2ccccc2-n2nncc2CN1Cc1cc(Cl)cc(Cl)c1 (stereo not drawn)	.	-	?	-	-60	.	.	-
COc1ccc(OC)c(NC(=O)COC(=O)c2cc3c(s2)CCC3)c1	?	-	?	?	-83	?	?	-
CN1C[C@H]2CON(C)[C@H]2C[C@H]1c1cccc(Br)c1	.	-	-	-	-	.	.	.
COc1ccc(C(=O)C2CCCN(Cc3ccon3)C2)c(OC)c1 (stereo not drawn)	-	-	-	-	-84	.	.	-
CC(C)N(CCC(=O)c1ccc2ccccc2c1)Cc1ccccc1	?	-	?	-	-89	30µM	?	-
COc1ccc(CNC(=O)CSCc2cnn(-c3ccccc3)c2-n2cccc2)cc1OC	.	-	?	-	.	.	.	.
Sc1ccccc1Cl	.	-	.	.	.	.	.	.
COc1ccc(NC(=O)CN(C)C(=O)CSC(c2ccccc2)c2ccccc2)cc1	-	-	-	-	-	.	.	.
O=C(NCCc1ccccc1)c1ccc2nc(-c3ccco3)c(-c3ccco3)nc2c1	?	-	?	-	-63	?	?	.
CCC(=O)C(CCN(C)C)(c1ccccc1)c1ccccc1	.	-	.	.	.	.	.	.
COc1ccc2[nH]c3c(=O)n(CCCCC(=O)NCCN4CCCC4)c(=S)[nH]c3c2c1	?	-	?	-	.	?	?	.
O=C(OCc1ccco1)c1ccc(S(=O)(=O)N2CCCCC2)cc1	24µM	-	-	-	-52	?	?	-
Cc1ccc(NC(=O)CN(C)C(=O)c2cccc(-n3cccc3)c2)cc1	?	-	.	?	-101	?	?	-
COc1ccc(CN2Cc3cnnn3-c3ccccc3C2C#N)cc1 (stereo not drawn)	.	-	-	-	-	.	.	.
COP(=S)(OC)Oc1ccc(S(N)(=O)=O)cc1	.	-	.	.	.	.	.	.
O=C(Nc1nc(-c2ccco2)c(-c2ccco2)s1)c1cnccn1	12µM	-	?	-	-67	-	-	-
O=C(Cn1cc(C(=O)c2ccccc2F)c2ccccc21)NCc1ccco1	-	-	-	-	.	.	.	.
Cc1c(NS(=O)(=O)c2ccccc2)ccc([N+](=O)[O-])c1Cl	.	-	-	-	-	.	.	.
Oc1ccc2c3c1O[C@H]1[C@@H](O)C=C[C@H]4[C@@H](C2)NCC[C@@]341	.	-	.	.	.	.	.	.
N=C1SCC(=O)N1Cc1ccccc1	-	-	-	-	-	.	.	.
N#Cc1ccc2ccn(CC(=O)NCc3ccco3)c2c1	21µM	-	-	-	-	13µM	30µM	.
C=CC#CC[N+]1(CC#Cc2ccccc2)CCOCC1	?	-	-	-	-82	-	?	.
